An excerpt weighted towards active compounds, which were near 1.3% of everything screened.
Cardiac RTF inh: cardiac RTF calcium desensitization | IANBD-labeled cardiac RTF, Ca2+ fluorescence | AID 493244 | P19429+P45379 | inhibition, % at 7.15 µM | 340,000 tested, 0.12% active;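 active means inhibition above the mean inhibition of all tested compounds plus 3 SD, cut at about 17% in these data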;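 further: assay run at fixed EC70 calcium of 1.6 mM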
CRFR2-BP antag: blocks CRF-induced signaling of the CRF-BP/CRF-R2 complex; HEK293 CRF-R2/CRF-BP, CRF-induced calcium fluorescence; inhibition, % at 11.8 µM; 350,000 tested, 0.59% active; AID 588475;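 active means inhibition of the ligand-induced calcium signal above about 50% at the single tested concentration, limit read from the data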
cardiac RTF act: increases calcium sensitivity of human cardiac regulated thin filaments | P19429+P45379 | IANBD-labeled TnC RTF fluorescence at EC20 calcium; 0% EC20 calcium, 100% full calcium | activation, % at 7.2 µM | 340,000 tested, 0.24% active;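 active means activation above the mean over all tested compounds plus 3 SD, cut at about 30% in these data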;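 further: rise in fluorescence read as greater calcium sensitivity of cardiac thin filaments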
CRFBP-R2 agonist: agonists of human CRF-binding protein/CRF-R2 receptor complex; HEK293 CRF-R2/CRF-BP, calcium dye fluorescence (FLIPR); percent of saturating CRF peptide response; activation, % at 13.2 µM; 350,000 tested, 0.46% active; AID 588473;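 active means activation of at least 50%, plus an integration ratio under a set limit after plate pattern correction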;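 further: plate controls were neutral control wells without compound for no effect and CRF at EC100 for full effect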
* marks the source's active call; other numbers are inactive results; · = not tested or not shown.

SMILES	Cardiac RTF inh	CRFR2-BP antag	cardiac RTF act	CRFBP-R2 agonist
O=C(COC(=O)C(Cc1ccccc1)NC(=O)c1cccs1)NCc1ccccc1 (stereo not given)	1.7	9.3	7.2	-4.7
O=C(Nc1ccccc1F)c1ccc([N+](=O)[O-])s1	3.6	0.7	1.9	-1.6
O=C(CCc1nnc2ccc(NCc3ccco3)nn12)N1CCN(c2ccccc2F)CC1	-0.3	52.1*	-0.2	1.7
COc1cc(-c2ccc3cc(OC)c(OC)c(OC)c3c2)cc(OC)c1OC	·	58.2*	·	0.6
OCCC1CN(Cc2cc3c(cc2Cl)OCO3)CCN1Cc1ccccc1 (stereo not given)	-3.4	15.8	5.8	-0.5
O=C(Cc1cccs1)NCCS(=O)(=O)N1CCN(c2ccccc2)CC1	·	0.9	·	1.1
O=S(=O)(c1cccc(F)c1)N1CCN(Cc2cc3c(cc2Br)OCCO3)CC1	0.2	0.5	-3.0	0.0
CCN(CC)c1ccc2cc(S(=O)(=O)c3ccc(Cl)cc3)c(=O)oc2c1	-291.0	-83.5	253.4*	118.1*
O=C(OCC(=O)N1CCN(c2ccccc2)CC1)c1ccc2ccccc2n1	-8.6	15.9	4.0	-2.2
Cn1c(CCNC(=O)c2ccco2)nc2cc(NC(=O)c3ccco3)ccc21	-3.3	107.9*	4.3	0.3
O=C(CN(Cc1cccs1)C(=O)CNS(=O)(=O)c1ccccc1)NC1CCCC1	-8.3	-19.4	6.4	-0.9
O=C1CCc2cc(S(=O)(=O)NCCc3ccccc3)cc3c2N1CC3	1.1	12.7	-4.8	-0.8
Cc1cccc(C(=O)OCN2C(=O)c3ccccc3C2=O)c1[N+](=O)[O-]	-0.8	-7.8	0.9	1.8
CN(CC(=O)Nc1ccc(F)cc1)C(=O)c1cccc(S(=O)(=O)N2CCN(c3ccccc3)CC2)c1	-2.3	-11.0	-4.7	0.4
CCN(CC)c1ccc2c(c1)OC(N)=C(C#N)C2c1cccnc1 (stereo not given)	-197.1	-182.9	157.5*	181.4*
C=CCc1cccc2cc(C(=O)Nc3ccc(S(=O)(=O)Nc4nnc(CC)s4)cc3)c(=O)oc12	-8.8	60.7*	-1.8	-1.4
CCN(CC)S(=O)(=O)c1cc(NC(=O)CNc2cccc(S(=O)(=O)N3CCCC3)c2)ccc1C	-2.3	-2.5	-3.9	0.3
O=C(O)c1ccc(NC(=O)c2ccco2)c(NC(=O)c2ccco2)c1	-13.9	3.3	-3.9	0.0
COc1ccc(NC(=O)C(NC(=O)c2ccc(=O)[nH]c2)c2ccc(C)cc2)cc1 (stereo not given)	2.4	21.0	-2.1	-0.1
CC(C)(C)NC(=O)CN(C(=O)CN1C(=O)C(=O)c2ccccc21)C(C)(C)C	5.3	-20.5	-4.1	1.9
Cc1cc(/C=C2\SC(=S)N(C)C2=O)c(C)n1-c1ccccc1O	-44.0	-51.1	44.1*	34.0
COc1cccc(CNS(=O)(=O)c2ccccc2Br)c1OC	-9.5	14.0	2.1	-0.6
CC1=C(C(=O)N(C(C)C)C(C)C)CC(CC(=O)NC2CCCCC2)C(=O)N1Cc1ccccc1 (stereo not given)	·	59.2*	·	-2.5
CC1(C)CC[C@]2(C(=O)O)CC[C@]3(C)C(=CC[C@@H]4[C@@]5(C)CC[C@H](O[C@@H]6O[C@H](C(=O)O)[C@@H](O)[C@H](O[C@@H]7OC[C@H](O)[C@H](O)[C@H]7O)[C@H]6O)C(C)(C)[C@@H]5CC[C@]43C)[C@@H]2C1	-2.2	-226.8	-2.1	255.9*
N#CCc1c(C#N)c(N)nc(Nc2ccccc2)c1C#N	-6.2	-4.9	8.9	-1.4
SMILES	Cardiac RTF inh	CRFR2-BP antag	cardiac RTF act	CRFBP-R2 agonist
Cc1ccc(NC(=O)CNCCCN2CCOCC2)cc1S(=O)(=O)N1CCCCC1	0.1	-12.2	1.7	0.4
O=C1CC[C@@H]2C[C@@]3(C[C@@H]4CCN1[C@H]24)Nc1cc([N+](=O)[O-])ccc1NC3=NCc1ccccc1	-3.0	-30.6	-2.2	11.4
C[C@@H]1CN([C@H](C)CO)C(=O)CCCn2nncc2CO[C@@H]1CN(C)S(=O)(=O)c1ccc2c(c1)OCCCO2	·	-8.9	·	-1.1
CCN1CCN(c2c(/C=C3\SC(=S)N(Cc4ccco4)C3=O)c(C)c(C#N)c(=O)n2C)CC1	-85.0	-95.4	62.4*	90.1*
O=C1C=CC(=O)N1c1ccc2c(c1)Cc1cc(F)ccc1-2	-7.2	-3.5	-6.6	3.4
O=C(COC(=O)c1ccc(S(=O)(=O)N2CCOCC2)cc1)Nc1ccccc1OC(F)F	-7.5	3.4	-1.4	-0.1
CCCCCCc1cc2cc(C(=O)NCc3ccccc3)c(=N)oc2cc1O	-6.3	-108.9	11.6	174.6*
Cc1cc2c(cc1C)NC(c1c(C)n(C)n(-c3ccccc3)c1=O)C1=C(CC(C)(C)CC1=O)N2 (stereo not given)	-30.7	-2.9	12.8	62.7*
COc1ccc([N+](=O)[O-])cc1NCc1ccccc1	-8.0	98.2*	5.4	-4.1
CCOC(=O)Nc1ccc(Oc2ccccc2)cc1	-8.6	56.9*	1.2	1.0
CC(C)NC(=O)N(C)C[C@@H]1Oc2c(NC(=O)C3CCOCC3)cccc2C(=O)N([C@@H](C)CO)C[C@H]1C	-7.3	-16.4	-7.1	4.6
N#Cc1ccc(S(=O)(=O)N2CCN(C(=O)[C@@H]3CCCN3C(=O)c3cccs3)CC2)cc1	-7.6	78.9*	3.4	-0.2
Cc1ccc(N2C(=O)C3C(C2=O)C(C(=O)c2ccc(Cl)cc2)N2CCCC32)cc1 (stereo not given)	-5.5	-6.8	-5.0	2.5
O=C(CNC(=O)c1ccc(F)cc1)c1ccc(Cl)cc1	7.4	-5.7	2.8	-0.8
Cc1cc(SCC(=O)Nc2cccc(S(=O)(=O)NC3=NCCCCC3)c2)c(C)cc1Br	-5.5	-6.0	-6.9	0.3
CCOC(=O)c1c(-c2ccc(OC)c(OC)c2)csc1NC(=O)C1CCCO1 (stereo not given)	-1.9	60.5*	2.3	-6.1
Cc1ccc2c(c1)CCCN2CC(=O)N(C)c1c(N)n(Cc2ccccc2)c(=O)[nH]c1=O	-55.0	-27.7	37.7*	12.1
N#Cc1ccc(CN(Nc2ccccc2)c2ccccc2)cc1	·	55.7*	·	-2.4
CCC1CCCCN1Cc1ccc(OC)c(C)c1 (stereo not given)	-0.4	38.0	-2.8	65.0*
N#CCCN(C(=O)c1ccc2c(=O)n3c(nc2c1)CCCCC3)c1ccccc1	-14.3	0.7	2.2	-0.1
Cc1ccc(C)n1NC(=O)c1ccccc1O	-5.7	79.5*	-4.6	2.9
COc1ccc(CNC(=O)CCc2nc3cc(S(=O)(=O)N(C)C)ccc3n2C)cc1OC	-4.5	64.5*	2.7	-1.4
COc1ccc(Br)cc1/C=N/NC(=O)CN1CCN(Cc2ccccc2)CC1	-0.4	-5.2	0.7	-1.4
Cc1nnc(SCC(=O)N(C)Cc2ccccc2)[nH]c1=O	3.2	88.0*	3.6	-0.2
Cc1ccc(OCC(=O)NNC(=S)NC(=O)C(C)(C)C)c(Br)c1	6.2	-18.5	-7.4	84.5*
CCOc1ccccc1N(CC(=O)N1CCC(C(N)=O)CC1)S(=O)(=O)c1ccc(SC)cc1	-0.3	74.6*	-4.6	-1.1

Source: PubChem BioAssay (several laboratories)
